# ChEMBL document CHEMBL3988442, “University of Dundee, Small-Polar-MMV Screening Library” (2021)
# Assays:
# [1] = target: T1, Aspartate--tRNA(Asp/Asn) ligase (Mycobacterium tuberculosis (strain ATCC 25618 / H37Rv)) (UniProt P9WFW3); assay: Assay for Asp RNA synthetase-1 from Mycobacterium tuberculosis; type: functional; set-up: scale not given: direction of the effect not stated beside the values; conditions: 30 µM; further: in the data most compounds retested in dose-response had high values
# T1 sequence (whole entry): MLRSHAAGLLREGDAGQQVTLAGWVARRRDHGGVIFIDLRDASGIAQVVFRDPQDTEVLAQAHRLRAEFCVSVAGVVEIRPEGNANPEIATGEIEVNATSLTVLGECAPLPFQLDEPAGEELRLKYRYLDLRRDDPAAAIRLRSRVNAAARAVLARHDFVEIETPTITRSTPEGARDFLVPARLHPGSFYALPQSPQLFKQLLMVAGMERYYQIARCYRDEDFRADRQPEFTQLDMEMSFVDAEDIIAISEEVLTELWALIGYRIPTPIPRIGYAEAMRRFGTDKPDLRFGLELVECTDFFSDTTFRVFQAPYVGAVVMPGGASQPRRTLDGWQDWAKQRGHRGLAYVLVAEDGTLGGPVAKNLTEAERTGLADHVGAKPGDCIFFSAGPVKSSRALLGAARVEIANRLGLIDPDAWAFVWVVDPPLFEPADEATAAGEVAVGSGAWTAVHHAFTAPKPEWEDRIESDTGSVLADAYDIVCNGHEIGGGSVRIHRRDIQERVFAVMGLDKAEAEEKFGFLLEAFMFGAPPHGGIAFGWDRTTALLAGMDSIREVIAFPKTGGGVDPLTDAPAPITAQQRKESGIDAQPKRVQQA
# [2] = target: Shiga toxin 2 (Escherichia coli O157:H7) (UniProt P09385+P09386); assay: E. coli 0.157:H7 Shiga Toxin SOP - stx2 screening assay; type: functional; set-up: scale not given: direction of the effect not stated beside the values; conditions: 30 µM
Structure (SMILES),Percent Effect [1],Percent Effect [2]
Cc1n[nH]c(C)c1C1CCCN1C(=O)CNC(=O)C(C)(C)C (centres undefined),1.09%,-19.5%
CC(C)c1nn(C)c(Cl)c1CNCc1ccc2c(c1)OCCO2,5.79%,32.9%
NC(=O)CN1CCC(NC(=O)c2ccn(-c3cccc(F)c3)n2)CC1,2.51%,-20%
COc1cccc(NC(=O)N(CCO)Cc2ccsc2)c1,-1.36%,-14.3%
COc1cc(C(=O)N2CCCS2(=O)=O)cc(Cl)c1OC,-11.2%,-4.54%
Cc1ccc(C(=O)NCCS(C)(=O)=O)c(=O)[nH]1,-3.5%,-4.7%
Cc1cnn(CCC(=O)N2CCCN(c3cccnn3)CC2)c1,-0.568%,-11.6%
Cc1cc(C2CCCN(C(=O)c3ccc(C)[nH]c3=O)C2)n[nH]1 (centres undefined),-1%,3.9%
CCn1cc(N2Cc3nc(N4CCN(C)CC4)ncc3C2=O)cn1,-1.54%,-50.9%
OCCOc1nc(-c2ccccc2Cl)no1,-8.6%,-16.2%
COCCN1CC[C@H](O)[C@@H]1Cc1ccccc1,-4.18%,-34.6%
CCN(Cc1cccc(Cl)c1)Cc1nc2c(cnn2C)c(=O)[nH]1,-2.28%,31.3%
Cc1cc(C)n(C2CN(CC(O)c3ccc(F)cc3)C2)n1 (centres undefined),2.19%,6.15%
COc1ccc(CNC(=O)c2nn(C)c3c2CS(=O)(=O)CC3)cc1OC,-8.6%,-18.6%
COCCN1CCN(Cc2cccc(C(=O)N(C)C)c2)CC1C (centres undefined),1.34%,-34.7%
Cc1nc(C)n(CC2CN(c3nnc(C)c(C)c3C#N)CCO2)n1 (centres undefined),-1.7%,27.3%
OCCn1cc(CN2CCN(CCOCC(F)(F)F)CC2)cn1,-3.85%,27.3%
COCC1CN(C(=O)COc2ccccc2)Cc2cn(C)nc21 (centres undefined),1.18%,0.0839%
O=C(COc1coc(CN2CCCC2)cc1=O)NCc1ccccc1Cl,-2.03%,-62.7%
O=C(CCN1CCCN(c2nccs2)CC1)NCC1CCCCC1,-3.75%,-2.79%
O=C(NCC(O)c1cccc(F)c1)c1cccnc1O (centres undefined),-2.85%,-19%
O=C(O)c1coc(COc2cccc(F)c2)n1,-2.21%,-2.73%
O=C(c1cccc(Cl)c1)N1CC[C@H]2[C@H]1CCN2CC1CCOCC1,-4.93%,-25.2%
O=C(c1ccc[nH]1)N1CCn2cc(Cn3cncn3)nc2C1,1.43%,-6.64%

Structure (SMILES),Percent Effect [1],Percent Effect [2]
Cn1cc(-c2csc(CN3CCOCC3)n2)cn1,-7.74%,2.01%
COc1ccc(C)cc1S(=O)(=O)NCC(c1cccn1C)N(C)C (centres undefined),-4.54%,2.58%
Cc1cccnc1CNCC1(O)CCCN(Cc2ccc(F)cc2)C1=O (centres undefined),0.386%,4.74%
c1ccc(OCCCNCCn2cccn2)cc1,-1.5%,-44.6%
Cn1c(CN2CCOCC2)nnc1C1CCN(C(=O)C2CCCC2)CC1,1.73%,-33.5%
Cc1ccc([C@@H]2CN(S(=O)(=O)N(C)C)C[C@H]2N(C)C)cc1,2.81%,5.3%
Cc1ccc(NC2CCN(C(=O)Cn3nc(C)cc3C)CC2)nn1,-3.3%,28.3%
CCOc1ccc(CC(CNC(=O)c2occc2C)C(N)=O)cc1 (centres undefined),2.25%,23.6%
CCN(CC)C(CNC(=O)c1ccc(S(C)(=O)=O)cc1)c1ccco1 (centres undefined),-0.521%,-4.44%
Cc1cc(C)n(CC2CN(CC(=O)Nc3nncs3)CCO2)n1 (centres undefined),1.4%,9.91%
Cc1nn(C)c(C)c1C1CCCN1Cc1cccc(C(=O)N(C)C)c1 (centres undefined),-0.742%,-11.2%
Cc1ccc(-c2cc(N)c(=O)n(CC(=O)NC3CCCCC3)n2)s1,1.95%,13.1%
Cc1nn(C)c(C)c1C1COCCN1C(=O)c1ccccc1 (centres undefined),-8.71%,-37.5%
COc1ccccc1CC1CCCN(CC(=O)N2CCOCC2)C1 (centres undefined),-1.41%,16.7%
COc1ccnc(N2CCN(C(=O)c3cnn(C)c3C3CC3)CC2)n1,-3.2%,11.7%
COCc1nc(CNC2CCSCC2)no1,-4%,9.42%
COc1cccc2cc(CNC(=O)N3CCCC(O)C3)oc12 (centres undefined),-4.17%,-15.3%
Cc1cnc(C(=O)N2CCCC(n3ccnc3C)C2)cn1 (centres undefined),-3.23%,-18.1%
CN1CCN(c2cc(CNC(=O)c3ccc(=O)[nH]n3)ccn2)CC1,-0.544%,-57.8%
CC1CCN(C(=O)CN(Cc2ccco2)C2CC2)CC1,0.548%,-5.22%
COc1cccc(COCC(=O)N2CCCC(c3nncn3C)C2)c1 (centres undefined),-1.97%,8.24%
O=C1C[C@H]2[C@@H](CCN2C(=O)Cc2cccs2)N1Cc1cccnc1,-2.94%,-6.22%
CC(NCc1ccncc1)c1cc(F)ccc1N1CCN(C)CC1 (centres undefined),0.183%,-4.73%
